This is part of a sample that, as a whole, favours compounds with a hit. Of some 83,000 tested, about 20% had one in any assay.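 Negative percent growth values reflect cell death: -40 means 40% of the cells present at the start died, and -100 means all died.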 Active and inactive are the calls of the source. The calls were made as follows: active = growth percent below 10; inactive = the rest.
How the values were obtained:
Test in all cases: NCI-60 one-dose screen, 48 h (100 = growth as untreated, 0 = no growth, -100 = all killed)
Details in all cases: 10 µM
DU-145 prostate = test system: DU-145 prostate
K-562 leukemia = test system: K-562 leukemia
MALME-3M melanoma = test system: MALME-3M melanoma
MDA-MB-231 breast = test system: MDA-MB-231 breast
RXF 393 renal = test system: RXF 393 renal
SF-268 CNS = test system: SF-268 CNS
SF-295 CNS = test system: SF-295 CNS
SF-539 CNS = test system: SF-539 CNS
M14 melanoma = test system: M14 melanoma
HCT-15 colon = test system: HCT-15 colon
HT29 colon = test system: HT29 colon
SNB-75 CNS = test system: SNB-75 CNS
SNB-19 CNS = test system: SNB-19 CNS
U251 CNS = test system: U251 CNS
SK-MEL-5 melanoma = test system: SK-MEL-5 melanoma
UACC-62 melanoma = test system: UACC-62 melanoma
LOX IMVI melanoma = test system: LOX IMVI melanoma
SK-MEL-28 melanoma = test system: SK-MEL-28 melanoma
UACC-257 melanoma = test system: UACC-257 melanoma
PC-3 prostate = test system: PC-3 prostate

Measured: growth

COc1ccc(C(c2ccc(OCCN(C)C)cc2)c2cc3ccccc3c3ccccc23)cc1 (stereo not given)
active: K-562 leukemia -29.9% | MALME-3M melanoma -43.4% | M14 melanoma -72.3% | HCT-15 colon -30.9% | HT29 colon -7.37% | UACC-62 melanoma -47.8% | LOX IMVI melanoma -81% | SK-MEL-28 melanoma -77.8%
inactive: DU-145 prostate 34.2% | MDA-MB-231 breast 17.1% | RXF 393 renal 49.5% | SF-268 CNS 67.3% | SF-295 CNS 58% | SF-539 CNS 66.9% | SNB-75 CNS 86.8% | SNB-19 CNS 65% | U251 CNS 16.6% | SK-MEL-5 melanoma 58.6%

COc1ccc(/C=C/c2nnc(/C=C/c3ccc(OC)c(OC)c3)o2)cc1OC
inactive: DU-145 prostate 49.2% | K-562 leukemia 14.8% | MALME-3M melanoma 57.1% | MDA-MB-231 breast 17.8% | RXF 393 renal 27.4% | SF-268 CNS 41.9% | SF-295 CNS 12.5% | HCT-15 colon 21.6% | SNB-75 CNS 38.4% | SNB-19 CNS 14.8% | U251 CNS 16.2% | SK-MEL-28 melanoma 30.6%
active: SF-539 CNS -11.8% | M14 melanoma 5.44% | HT29 colon -7.7% | SK-MEL-5 melanoma 2.81% | UACC-62 melanoma 9.17% | LOX IMVI melanoma 4.41%

CC(C)(C)c1ccc(S(=O)(=O)N[C@H]2CC[C@H]3[C@@H]4CCc5cc(O)c([N+](=O)[O-])cc5[C@H]4CC[C@]23C)cc1
active: SNB-75 CNS 5.54%
inactive: DU-145 prostate 67.4% | K-562 leukemia 70.1% | MALME-3M melanoma 67.1% | MDA-MB-231 breast 35.7% | RXF 393 renal 42.5% | SF-268 CNS 72.6% | SF-539 CNS 81.5% | UACC-257 melanoma 77.7% | M14 melanoma 78.5% | HCT-15 colon 87.9% | HT29 colon 70% | PC-3 prostate 47.4% | SK-MEL-5 melanoma 83.5% | UACC-62 melanoma 84.2% | SK-MEL-28 melanoma 77%

C[C@]12CC[C@@H]3c4ccc(OS(=O)(=O)O)cc4CC[C@H]3[C@@H]1CC[C@@H]2NS(=O)(=O)c1ccc(-c2ccccc2)cc1
inactive: DU-145 prostate 75.3% | K-562 leukemia 26.8% | MALME-3M melanoma 60.8% | MDA-MB-231 breast 84.3% | RXF 393 renal 53.1% | SF-268 CNS 69.8% | SF-539 CNS 90.1% | UACC-257 melanoma 77.2% | M14 melanoma 62.8% | HCT-15 colon 52.6% | HT29 colon 50% | SNB-75 CNS 75.6% | SNB-19 CNS 89.6% | PC-3 prostate 41% | SK-MEL-5 melanoma 67.4% | UACC-62 melanoma 79.1% | SK-MEL-28 melanoma 95.8%

c1cncc(-c2csc(-c3c[nH]c4ccccc34)n2)c1
inactive: DU-145 prostate 103% | K-562 leukemia 97.7% | MALME-3M melanoma 78.8% | MDA-MB-231 breast 73.5% | RXF 393 renal 111% | SF-268 CNS 92.5% | SF-295 CNS 92.6% | SF-539 CNS 84.9% | M14 melanoma 85.8% | HCT-15 colon 85.4% | HT29 colon 92.4% | SNB-75 CNS 63.7% | SNB-19 CNS 95.5% | U251 CNS 90.9% | SK-MEL-5 melanoma 84.5% | UACC-62 melanoma 88.7% | LOX IMVI melanoma 87% | SK-MEL-28 melanoma 103%

COc1cc2c3c(n(C4CCN(C)CC4)c(=O)c2cc1OC)-c1cc2c(cc1C3=O)OCO2
active: SF-539 CNS -55.5% | UACC-62 melanoma -25.6% | LOX IMVI melanoma 8.68%
inactive: DU-145 prostate 78.4% | K-562 leukemia 81.2% | MALME-3M melanoma 89.5% | MDA-MB-231 breast 43.6% | RXF 393 renal 68.2% | SF-268 CNS 50.5% | SF-295 CNS 46.7% | M14 melanoma 60.9% | HT29 colon 39.7% | SNB-75 CNS 60.1% | SNB-19 CNS 59.6% | U251 CNS 35.5% | SK-MEL-5 melanoma 57.7% | SK-MEL-28 melanoma 107%

CCNc1nc(C(F)(F)F)nc2c1sc(=S)n2-c1ccccc1
inactive: DU-145 prostate 101% | K-562 leukemia 103% | MALME-3M melanoma 144% | MDA-MB-231 breast 85.1% | RXF 393 renal 100% | SF-268 CNS 105% | SF-295 CNS 94% | SF-539 CNS 101% | M14 melanoma 108% | HCT-15 colon 94.7% | HT29 colon 88.8% | SNB-75 CNS 99.2% | SNB-19 CNS 107% | U251 CNS 93.3% | SK-MEL-5 melanoma 87.6% | UACC-62 melanoma 93.9% | LOX IMVI melanoma 88.6% | SK-MEL-28 melanoma 112%

Cc1ccc(-c2c3c(N)nc(-c4cccnc4)nc3nc3c2c(C)nn3-c2ccccc2)cc1
active: SNB-75 CNS -0.959%
inactive: DU-145 prostate 98.1% | K-562 leukemia 86.7% | MALME-3M melanoma 91.9% | MDA-MB-231 breast 75.9% | RXF 393 renal 79% | SF-268 CNS 80.7% | SF-295 CNS 96.1% | SF-539 CNS 45.8% | M14 melanoma 97.3% | HCT-15 colon 84.4% | HT29 colon 77.3% | SNB-19 CNS 99.1% | PC-3 prostate 69.3% | SK-MEL-5 melanoma 76.1% | UACC-62 melanoma 82.2% | LOX IMVI melanoma 80.9% | SK-MEL-28 melanoma 68.2%

COc1ccc2nc(Cl)c(Cn3nnc(Cc4ccccc4)n3)cc2c1
inactive: DU-145 prostate 61.6% | K-562 leukemia 32.9% | MALME-3M melanoma 34.4% | MDA-MB-231 breast 50.7% | RXF 393 renal 60.2% | SF-268 CNS 51.5% | SF-295 CNS 37.4% | SF-539 CNS 67.5% | M14 melanoma 30.3% | HCT-15 colon 36.5% | HT29 colon 27.4% | SNB-75 CNS 57.1% | SNB-19 CNS 58% | U251 CNS 53.2% | UACC-62 melanoma 35.1% | LOX IMVI melanoma 42.9% | SK-MEL-28 melanoma 47.5%
active: SK-MEL-5 melanoma -47.2%

O=C(Nc1ccccc1)Nc1ncnc2c1ncn2-c1ccccc1
inactive: DU-145 prostate 99.2% | K-562 leukemia 98.7% | MALME-3M melanoma 76.5% | MDA-MB-231 breast 68.3% | RXF 393 renal 95.4% | SF-268 CNS 92.5% | SF-295 CNS 31% | SF-539 CNS 82.8% | M14 melanoma 81.4% | HCT-15 colon 85% | HT29 colon 75.2% | SNB-75 CNS 41.5% | SNB-19 CNS 57.7% | U251 CNS 48.9% | SK-MEL-5 melanoma 67.7% | UACC-62 melanoma 91.8% | LOX IMVI melanoma 91% | SK-MEL-28 melanoma 94%

c1cnc2[nH]cc(-c3nc(-c4ccsc4)cs3)c2c1
inactive: DU-145 prostate 98.8% | K-562 leukemia 109% | MALME-3M melanoma 121% | MDA-MB-231 breast 85.6% | RXF 393 renal 98.3% | SF-268 CNS 79.9% | SF-295 CNS 101% | SF-539 CNS 93.7% | M14 melanoma 104% | HCT-15 colon 86.1% | HT29 colon 104% | SNB-75 CNS 90.7% | SNB-19 CNS 102% | U251 CNS 90.4% | SK-MEL-5 melanoma 81.6% | UACC-62 melanoma 96.2% | LOX IMVI melanoma 96.2% | SK-MEL-28 melanoma 122%

O=C(CCNC(=O)c1nc(-c2ccccc2)n(-c2ccc(Cl)cc2)n1)NO
inactive: DU-145 prostate 102% | K-562 leukemia 105% | MALME-3M melanoma 97.4% | MDA-MB-231 breast 102% | RXF 393 renal 99.6% | SF-268 CNS 93.9% | SF-295 CNS 99% | SF-539 CNS 84.6% | M14 melanoma 97% | HT29 colon 89.8% | SNB-75 CNS 99.1% | SNB-19 CNS 102% | U251 CNS 96.1% | SK-MEL-5 melanoma 103% | UACC-62 melanoma 100% | LOX IMVI melanoma 98.5% | SK-MEL-28 melanoma 101%

CNC(=O)c1cc(Oc2ccc3c(c2)sc2nc(-c4ccc(N)cc4)cn23)ccn1
active: DU-145 prostate 7.79% | SF-539 CNS 6.43% | HT29 colon 0.705% | SK-MEL-5 melanoma -0.651%
inactive: K-562 leukemia 12% | MALME-3M melanoma 66.8% | MDA-MB-231 breast 22.2% | RXF 393 renal 43.8% | SF-268 CNS 41.9% | SF-295 CNS 18% | HCT-15 colon 11% | SNB-75 CNS 38.4% | SNB-19 CNS 32.1% | U251 CNS 11.5% | PC-3 prostate 29.2% | UACC-62 melanoma 41.9% | LOX IMVI melanoma 22.7% | SK-MEL-28 melanoma 66.1%

Cn1c2ccccc2c2c3[nH][nH]c(=O)c3c3c4ccccc4[nH]c3c21
inactive: DU-145 prostate 10.5% | K-562 leukemia 32.3% | MALME-3M melanoma 92.3% | MDA-MB-231 breast 19.8% | SF-268 CNS 25% | SF-295 CNS 81.3% | M14 melanoma 17.4% | HCT-15 colon 19.7% | HT29 colon 43.3% | SNB-75 CNS 37.2% | SNB-19 CNS 32.5% | U251 CNS 22.7% | SK-MEL-28 melanoma 29.3%
active: RXF 393 renal -36.7% | SF-539 CNS -20.8% | SK-MEL-5 melanoma -18.1% | UACC-62 melanoma -5.51% | LOX IMVI melanoma -30.3%

Cc1cc(SCc2ccccc2)nc(N)n1
active: MALME-3M melanoma -0.674%
inactive: DU-145 prostate 104% | K-562 leukemia 105% | MDA-MB-231 breast 107% | RXF 393 renal 124% | SF-268 CNS 100% | SF-295 CNS 102% | UACC-257 melanoma 125% | M14 melanoma 115% | HCT-15 colon 104% | SNB-19 CNS 92.1% | U251 CNS 118% | SK-MEL-5 melanoma 117% | UACC-62 melanoma 87.5% | LOX IMVI melanoma 103% | SK-MEL-28 melanoma 106%

Cc1c2cnccc2c(C)c2c1c1cc(O)ccc1n2C(C)C
active: MALME-3M melanoma -17.9% | MDA-MB-231 breast 9.51% | RXF 393 renal -39.5% | SF-268 CNS 9.03% | SF-539 CNS 7.2% | M14 melanoma -19% | HCT-15 colon 2.12% | SNB-75 CNS 0.198% | SK-MEL-5 melanoma -49.3% | UACC-62 melanoma -15.7% | LOX IMVI melanoma -17.2% | SK-MEL-28 melanoma 6.18%
inactive: DU-145 prostate 12.1% | K-562 leukemia 16.9% | SF-295 CNS 34.5% | HT29 colon 25% | SNB-19 CNS 18.3% | U251 CNS 17.8%

COc1ccc2nc3cc(Cl)ccc3c(N)c2c1
active: DU-145 prostate -96.8% | K-562 leukemia -60.6% | MALME-3M melanoma -71.8% | MDA-MB-231 breast -94.1% | RXF 393 renal -98.1% | SF-268 CNS -85.7% | SF-539 CNS -90.3% | UACC-257 melanoma -81.2% | M14 melanoma -95.6% | HCT-15 colon -65% | HT29 colon -67.3% | SNB-75 CNS -99.3% | SNB-19 CNS 4.71% | U251 CNS -74.3% | PC-3 prostate -73% | SK-MEL-5 melanoma -95.6% | UACC-62 melanoma -96.4% | LOX IMVI melanoma -94.7% | SK-MEL-28 melanoma -98.4%
